According to the supplement of paper PMC10849652:
The full data set covers some 7,900 targets. This sample favours those with a hit. About 0.6% of all pairs of compound and target were hits.

What follows are targets tested with C1COCCN1CCN2C3=CC=CC=C3N=C2NC(=O)C4=CC(=CC=C4)[N+](=O)[O-] [IRAK-1-4 Inhibitor I] (assay: log2 fold change, soluble protein after heating vs DMSO (PISA); higher = thermal stabilisation; K562 cells, 10 uM, 30 min; active = over 0.2 and 3.5 SD of the protein, either way, in both replicates (recomputed)).
Procedure, shortened: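 K562 cells at 2×10^6 cells/mL were given 10 μM compound for 30 min. Aliquots then went through 3 min of heating across 48°C-58°C, were pooled, and were extracted in PBS with 0.5% NP-40 at 4°C, and the supernatant after 21,000xg for 90 min was quantified by TMTpro 16plex LC-MS/MS with channel sums equalised. Thermal stability relative to control samples, from duplicates, is given as log2 fold change.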

UniProt Q12894, sequence (Q12894 whole entry, looked up): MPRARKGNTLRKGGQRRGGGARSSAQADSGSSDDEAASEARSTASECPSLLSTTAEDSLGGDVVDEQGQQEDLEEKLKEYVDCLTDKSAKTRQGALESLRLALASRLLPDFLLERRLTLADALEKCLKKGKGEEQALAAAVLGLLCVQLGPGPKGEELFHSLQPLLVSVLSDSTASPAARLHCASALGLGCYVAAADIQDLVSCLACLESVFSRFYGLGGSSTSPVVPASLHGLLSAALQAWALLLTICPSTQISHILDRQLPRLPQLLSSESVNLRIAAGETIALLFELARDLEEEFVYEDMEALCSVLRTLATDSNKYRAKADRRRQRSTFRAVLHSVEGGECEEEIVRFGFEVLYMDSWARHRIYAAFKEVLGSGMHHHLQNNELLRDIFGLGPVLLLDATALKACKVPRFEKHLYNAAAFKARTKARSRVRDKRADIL
UniProt Q6Y7W6, sequence (Q6Y7W6 whole entry, looked up): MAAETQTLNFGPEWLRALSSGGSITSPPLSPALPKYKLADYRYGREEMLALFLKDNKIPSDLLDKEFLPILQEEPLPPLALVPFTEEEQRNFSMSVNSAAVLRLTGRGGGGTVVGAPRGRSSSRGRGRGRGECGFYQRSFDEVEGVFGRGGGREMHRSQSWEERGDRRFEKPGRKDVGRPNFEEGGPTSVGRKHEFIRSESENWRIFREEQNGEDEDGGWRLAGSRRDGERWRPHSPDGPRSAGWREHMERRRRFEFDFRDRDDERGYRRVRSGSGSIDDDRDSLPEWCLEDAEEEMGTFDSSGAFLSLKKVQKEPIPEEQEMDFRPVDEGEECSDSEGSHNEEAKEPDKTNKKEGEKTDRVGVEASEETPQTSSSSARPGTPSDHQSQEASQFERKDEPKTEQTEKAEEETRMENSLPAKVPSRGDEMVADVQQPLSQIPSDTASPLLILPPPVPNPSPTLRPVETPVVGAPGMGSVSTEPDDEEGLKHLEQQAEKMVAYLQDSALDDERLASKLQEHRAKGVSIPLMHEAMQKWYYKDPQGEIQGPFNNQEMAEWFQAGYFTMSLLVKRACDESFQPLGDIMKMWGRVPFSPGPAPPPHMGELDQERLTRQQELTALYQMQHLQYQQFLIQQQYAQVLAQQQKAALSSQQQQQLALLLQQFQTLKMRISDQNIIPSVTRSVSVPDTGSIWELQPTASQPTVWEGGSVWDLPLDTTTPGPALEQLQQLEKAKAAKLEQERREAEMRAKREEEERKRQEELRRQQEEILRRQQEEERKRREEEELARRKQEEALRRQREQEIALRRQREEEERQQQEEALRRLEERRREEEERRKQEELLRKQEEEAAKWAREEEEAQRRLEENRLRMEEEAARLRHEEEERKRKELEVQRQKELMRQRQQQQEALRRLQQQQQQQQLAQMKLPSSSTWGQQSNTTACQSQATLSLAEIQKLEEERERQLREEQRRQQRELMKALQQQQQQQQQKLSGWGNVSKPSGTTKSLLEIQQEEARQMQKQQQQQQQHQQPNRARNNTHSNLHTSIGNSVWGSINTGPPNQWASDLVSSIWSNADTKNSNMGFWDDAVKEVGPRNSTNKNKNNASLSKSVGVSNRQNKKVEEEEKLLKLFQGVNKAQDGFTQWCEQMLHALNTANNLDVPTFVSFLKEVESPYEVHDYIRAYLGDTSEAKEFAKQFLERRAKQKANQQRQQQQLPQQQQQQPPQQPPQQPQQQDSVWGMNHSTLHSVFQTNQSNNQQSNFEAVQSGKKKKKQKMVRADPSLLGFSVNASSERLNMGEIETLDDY
UniProt Q8N4A0, sequence (Q8N4A0 whole entry, looked up): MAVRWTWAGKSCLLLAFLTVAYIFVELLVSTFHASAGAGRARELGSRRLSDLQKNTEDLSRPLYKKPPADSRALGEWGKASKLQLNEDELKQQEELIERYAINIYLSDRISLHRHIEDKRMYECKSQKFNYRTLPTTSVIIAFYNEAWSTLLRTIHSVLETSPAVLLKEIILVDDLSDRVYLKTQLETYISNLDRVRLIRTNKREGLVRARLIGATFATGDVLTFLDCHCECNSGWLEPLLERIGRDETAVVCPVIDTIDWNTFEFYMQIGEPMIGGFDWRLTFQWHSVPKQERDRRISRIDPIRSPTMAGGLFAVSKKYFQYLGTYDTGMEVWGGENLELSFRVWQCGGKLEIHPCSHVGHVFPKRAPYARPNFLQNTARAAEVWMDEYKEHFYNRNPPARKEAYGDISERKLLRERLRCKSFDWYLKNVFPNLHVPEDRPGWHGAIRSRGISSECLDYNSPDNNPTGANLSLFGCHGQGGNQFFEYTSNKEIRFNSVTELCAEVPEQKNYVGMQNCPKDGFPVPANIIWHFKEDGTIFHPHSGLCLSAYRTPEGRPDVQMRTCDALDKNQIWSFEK
UniProt Q14527, sequence (Q14527 whole entry, looked up): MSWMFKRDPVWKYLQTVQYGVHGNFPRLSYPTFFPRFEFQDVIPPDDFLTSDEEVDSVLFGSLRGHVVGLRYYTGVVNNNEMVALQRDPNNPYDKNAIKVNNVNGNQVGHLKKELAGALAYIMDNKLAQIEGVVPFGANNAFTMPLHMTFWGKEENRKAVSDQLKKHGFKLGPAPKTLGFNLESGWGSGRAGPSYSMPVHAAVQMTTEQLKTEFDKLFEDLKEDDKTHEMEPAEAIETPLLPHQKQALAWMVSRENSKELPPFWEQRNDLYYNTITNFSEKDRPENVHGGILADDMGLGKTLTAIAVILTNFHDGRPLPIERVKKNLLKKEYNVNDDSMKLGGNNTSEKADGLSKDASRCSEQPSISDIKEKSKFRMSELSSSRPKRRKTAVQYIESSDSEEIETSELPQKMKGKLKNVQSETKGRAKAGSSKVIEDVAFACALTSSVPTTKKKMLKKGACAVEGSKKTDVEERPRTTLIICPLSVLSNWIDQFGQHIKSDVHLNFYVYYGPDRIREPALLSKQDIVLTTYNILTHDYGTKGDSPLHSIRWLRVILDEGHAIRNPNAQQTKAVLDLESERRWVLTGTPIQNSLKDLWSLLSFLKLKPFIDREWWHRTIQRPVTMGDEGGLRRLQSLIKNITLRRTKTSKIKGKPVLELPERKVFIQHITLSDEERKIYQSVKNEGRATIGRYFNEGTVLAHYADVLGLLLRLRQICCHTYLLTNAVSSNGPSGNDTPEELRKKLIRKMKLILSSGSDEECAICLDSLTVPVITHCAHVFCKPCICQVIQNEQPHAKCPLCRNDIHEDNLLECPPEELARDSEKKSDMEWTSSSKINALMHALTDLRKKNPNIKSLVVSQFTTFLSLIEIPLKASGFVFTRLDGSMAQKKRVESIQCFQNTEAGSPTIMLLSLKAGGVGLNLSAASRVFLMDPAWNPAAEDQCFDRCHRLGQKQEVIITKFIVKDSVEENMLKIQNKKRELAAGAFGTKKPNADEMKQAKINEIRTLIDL
UniProt Q00403, sequence (Q00403 whole entry, looked up): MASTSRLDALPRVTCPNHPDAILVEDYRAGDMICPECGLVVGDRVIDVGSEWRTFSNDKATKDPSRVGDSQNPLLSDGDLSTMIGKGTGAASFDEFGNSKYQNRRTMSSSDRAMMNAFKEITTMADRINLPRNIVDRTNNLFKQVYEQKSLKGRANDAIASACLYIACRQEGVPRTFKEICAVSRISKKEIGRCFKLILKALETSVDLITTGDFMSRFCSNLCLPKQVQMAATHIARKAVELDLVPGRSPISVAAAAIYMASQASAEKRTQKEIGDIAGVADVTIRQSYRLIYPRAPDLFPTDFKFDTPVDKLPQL
UniProt Q6P3S6, sequence (Q6P3S6 whole entry, looked up): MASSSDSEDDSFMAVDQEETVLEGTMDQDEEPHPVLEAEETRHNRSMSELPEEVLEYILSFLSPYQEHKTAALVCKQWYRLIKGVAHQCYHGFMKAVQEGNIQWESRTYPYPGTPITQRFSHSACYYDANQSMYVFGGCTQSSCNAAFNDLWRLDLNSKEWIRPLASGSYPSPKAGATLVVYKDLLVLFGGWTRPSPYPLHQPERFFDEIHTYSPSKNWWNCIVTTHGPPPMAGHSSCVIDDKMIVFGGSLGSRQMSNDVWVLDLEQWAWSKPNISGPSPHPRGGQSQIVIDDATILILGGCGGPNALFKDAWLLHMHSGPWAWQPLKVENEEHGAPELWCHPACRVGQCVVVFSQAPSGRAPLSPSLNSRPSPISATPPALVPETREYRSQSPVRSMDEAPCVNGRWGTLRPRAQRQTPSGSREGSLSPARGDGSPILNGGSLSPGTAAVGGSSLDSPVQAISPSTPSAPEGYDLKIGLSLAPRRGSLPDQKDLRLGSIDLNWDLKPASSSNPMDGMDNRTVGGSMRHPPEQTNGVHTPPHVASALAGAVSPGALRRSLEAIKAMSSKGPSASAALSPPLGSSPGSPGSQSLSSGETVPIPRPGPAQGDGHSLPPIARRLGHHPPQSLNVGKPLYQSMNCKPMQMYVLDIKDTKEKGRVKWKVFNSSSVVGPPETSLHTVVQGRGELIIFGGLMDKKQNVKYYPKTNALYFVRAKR
UniProt Q9BUP3, sequence (Q9BUP3 whole entry, looked up): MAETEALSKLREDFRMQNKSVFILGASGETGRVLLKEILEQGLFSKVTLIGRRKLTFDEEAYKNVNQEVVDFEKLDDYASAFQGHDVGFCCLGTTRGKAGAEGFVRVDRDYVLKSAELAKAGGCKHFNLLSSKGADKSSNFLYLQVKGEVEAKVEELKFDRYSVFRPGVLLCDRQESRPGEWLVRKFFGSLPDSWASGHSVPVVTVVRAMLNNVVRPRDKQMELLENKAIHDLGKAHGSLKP
UniProt Q9NZC3, sequence (Q9NZC3 whole entry, looked up): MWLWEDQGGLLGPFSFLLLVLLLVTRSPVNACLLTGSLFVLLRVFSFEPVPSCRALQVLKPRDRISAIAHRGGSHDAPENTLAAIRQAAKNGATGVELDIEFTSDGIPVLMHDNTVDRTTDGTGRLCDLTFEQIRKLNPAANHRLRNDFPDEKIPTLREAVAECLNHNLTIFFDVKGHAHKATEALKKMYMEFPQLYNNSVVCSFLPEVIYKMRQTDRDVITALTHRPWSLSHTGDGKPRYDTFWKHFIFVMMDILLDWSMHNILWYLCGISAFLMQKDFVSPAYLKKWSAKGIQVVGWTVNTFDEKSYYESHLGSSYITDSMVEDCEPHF
UniProt P63218, sequence (P63218 whole entry, looked up): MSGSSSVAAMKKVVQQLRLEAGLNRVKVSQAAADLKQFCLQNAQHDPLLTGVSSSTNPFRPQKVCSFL

log2 fold change, inactive:
HMGB3 (UniProt O15347) 0.071
HNRNPUL1 (UniProt Q9BUJ2) -0.055
FANCD2 isoform 1 (UniProt Q9BXW9) -0.002
HOOK3 (UniProt Q86VS8) 0.003
HECTD1 (UniProt Q9ULT8) -0.076
HDGFL2 (UniProt Q7Z4V5) 0.01
GTF2E1 (UniProt P29083) -0.048
IFI30 (UniProt P13284) 0.157
GSK3B isoform 2 (UniProt P49841) 0.017
GIGYF2 (UniProt Q6Y7W6) -0.01
GPAT4 (UniProt Q86UL3) -0.144
HTATIP2 isoform 3 (UniProt Q9BUP3) 0.007
H2AZ1 (UniProt P0C0S5) -0.115
IFRD2 isoform 2 (UniProt Q12894) 0.141
GEMIN5 (UniProt Q8TEQ6) -0.037
HIC2 (UniProt Q96JB3) -0.073
GTF2B (UniProt Q00403) -0.063
IDH3A (UniProt P50213) 0.033
HNRNPF (UniProt P52597) -0.143
GAGE12F (UniProt P0CL80) 0.045
GDE1 (UniProt Q9NZC3) -0.052
GLB1 (UniProt P16278) 0.041
FASTKD1 (UniProt Q53R41) 0.016
GALNT4 (UniProt Q8N4A0) 0.038
HHEX (UniProt Q03014) 0.045
HPCAL1 (UniProt P37235) 0.02
GNG5 (UniProt P63218) -0.022
GLYR1 (UniProt Q49A26) -0.067
HLTF (UniProt Q14527) -0.026
GTF2E2 (UniProt P29084) -0.041
HADHB (UniProt P55084) -0.025
HBZ (UniProt P02008) 0.025
FBXO42 (UniProt Q6P3S6) -0.103
GALNT11 (UniProt Q8NCW6) -0.008
GNB2 (UniProt P62879) -0.021
